Reference: PubChem BioAssay AID2562 (National Center for Advancing Translational Sciences (NCATS), 2010)
Results filed as inconclusive are left out. The call rests on the fitted dose curve; in most records, active means well fitted curve in the direction sought with a large enough effect; inconclusive means small, poorly fitted or top-dose-only effect, or effect the other way, or another doubt; inactive means no such curve, though single readings can be large or run the other way.

Target: Pyruvate kinase PKLR (Homo sapiens) (UniProt P30613)
Test: Secondary LDH Assay for Activators of Human Reticulocyte Pyruvate Kinase: for Probe SAR
Conditions: purified hPK-R, LDH-coupled NADH fluorescence kinetic; series mostly up to 58.4 µM; activity change, positive = activation: at the top concentration
Description: NIH Chemical Genomics Center [NCGC] Wael M. Rabeh, Lyudmila Nedyalkova and Hee-Wan Park [Structural Genomics Consortium, 100 College St. Toronto, Ontario, Canada] NCGC Assay Overview: Human pyruvate kinase reticulocyte (hPK-R) enzyme was supplied as a highly purified (>95% pure) preparation from Structural Genomics Consortium in Toronto (Ontario, Canada) and a secondary assay was used to evaluate compounds. This assay couples the formation of pyruvate from hPK-R using lactate dehydrogenase (LDH) and NADH. The depletion of NADH is followed in a fluorescent-based kinetic assay that follows the formation of pyruvate to lactate, as catalyzed LDH. Pyruvate kinase substrates, PEP and ADP, were present in the assay at 0.1 mM and 4 mM respectively. In this kinetic assay initial rates were determined by following the fluorescence of NADH depletion.
NCGC Assay Protocol Summary: Three uL of substrate mix (final concentration, 50 mM Tris-Cl pH 8.0, 200 mM KCl, 15 mM MgCl2, 0.1 mM PEP, 4.0 mM ADP, and 0.2 mM NADH) was dispensed into black-solid 1536 well plates. 23 nL of compounds were delivered by a pin tool and 1 uL of enzyme mix (final concentrations, 10 nM hPK-R and 1 uM of LDH) was added. Plates were immediately placed in ViewLux (Perkin Elmer) and NADH fluorescence was determined at 30 second exposure intervals for between 3 and 6 minutes. Data were normalized to the uninhibited and EC100 activation using known activators such as fructose-bis-phosphate.

Chain of Pyruvate kinase PKLR (Homo sapiens) (P30613 whole entry, looked up): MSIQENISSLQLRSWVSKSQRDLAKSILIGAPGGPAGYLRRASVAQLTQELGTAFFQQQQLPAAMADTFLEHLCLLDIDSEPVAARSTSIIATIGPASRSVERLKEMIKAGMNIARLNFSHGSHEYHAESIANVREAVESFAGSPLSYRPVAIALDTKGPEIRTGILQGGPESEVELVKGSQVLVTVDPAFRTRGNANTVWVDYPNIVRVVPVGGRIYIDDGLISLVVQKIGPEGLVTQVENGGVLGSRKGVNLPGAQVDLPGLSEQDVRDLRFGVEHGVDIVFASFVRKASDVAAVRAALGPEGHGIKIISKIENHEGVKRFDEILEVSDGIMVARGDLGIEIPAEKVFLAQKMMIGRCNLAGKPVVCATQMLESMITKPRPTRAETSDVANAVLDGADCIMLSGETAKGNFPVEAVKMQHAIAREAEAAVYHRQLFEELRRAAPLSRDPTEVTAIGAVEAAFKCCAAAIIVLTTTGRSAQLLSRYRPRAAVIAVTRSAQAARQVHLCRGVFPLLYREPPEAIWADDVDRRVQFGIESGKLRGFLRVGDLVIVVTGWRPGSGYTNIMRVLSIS

Activity change, positive = activation, inactive:
Cc1ccc(NC(=O)c2ccc3c(c2)CCC(=O)N3)cc1C -10.1%
O=C1c2ccccc2C(=O)N1c1cccc2cccnc12 -6.84%
O=C1c2ccccc2C(=O)N1c1cccc2cnccc12 -1.61%
O=C1c2ccccc2C(=O)N1c1ccccc1O 5.76%
O=C1CCc2cc(S(=O)(=O)Nc3cccc(F)c3)ccc2N1 10.9%
O=C1CCc2cc(S(=O)(=O)Nc3ccc(Cl)cc3)ccc2N1 2.79%
O=C1c2ccccc2C(=O)N1c1cccc(O)c1 10.1%
Cc1ccc(NS(=O)(=O)c2cc3c(cc2F)NC(=O)CC3)cc1C 29.9%
Cc1cc2c(s1)c1cnn(Cc3ccccc3F)c(=O)c1n2C 10.6%
CC(=O)Nc1cccc(S(=O)(=O)Nc2ccc(C)c(C)c2)c1 2.66%
Cc1ccc(NS(=O)(=O)c2cccc(Cl)c2)cc1C 14.8%
Nc1cc(S(=O)(=O)N2CCN(S(=O)(=O)c3ccc4c(c3)OCCO4)CC2)ccn1 -4.54%
O=C1c2ccccc2C(=O)N1c1cccc(=O)[nH]1 16.3%
COc1ccc(N2C(=O)c3ccccc3C2=O)cc1 15.9%
Cc1cccc(OC2=NS(=O)(=O)c3ccccc32)c1 4.25%
O=C1c2ccccc2C(=O)N1Cc1ccncc1 -0.775%
COc1cccc(OC2=NS(=O)(=O)c3ccccc32)c1 17.7%
O=C1c2ccccc2C(=O)N1c1ccccn1 -1.61%
Cc1ccc(NS(=O)(=O)c2ccc3c(c2)NC(=O)CO3)cc1C 19.8%
Cc1ccccc1OC1=NS(=O)(=O)c2ccccc21 4.32%
COc1ccccc1NS(=O)(=O)c1ccc2c(c1)CCC(=O)N2 3.07%
Cc1ccc(NS(=O)(=O)c2cc3c(cc2Cl)NC(=O)C3)cc1C 9.95%
Cc1ccc(NS(=O)(=O)c2ccc3c(c2)CC(=O)N3C)cc1C 3.66%
COc1cccc(N2C(=O)c3ccccc3C2=O)c1 10.9%
Cc1ccc(OC2=NS(=O)(=O)c3ccccc32)cc1 6.1%
Cc1ccc(NS(=O)(=O)c2ccc3c(c2)CC(=O)N3)cc1C 10%
Cc1ccc(NS(=O)(=O)c2ccc3c(c2)CCN(C(=O)C(F)(F)F)C3)cc1C 12.5%
CC(=O)N1CCc2cc(S(=O)(=O)Nc3ccc(C)c(C)c3)ccc21 15.7%
Cc1ccc(NS(=O)(=O)c2cc3c(cc2N2CCC2)NC(=O)CC3)cc1C 5.56%
O=C1c2ccccc2C(=O)N1c1cncc2ccccc12 0.998%
COc1cc(F)c(S(=O)(=O)N2CCCN(S(=O)(=O)c3cccc(N)c3)CC2)c(F)c1 14.3%
COc1ccc(Nc2c(-c3ccc(C)o3)nc3ccccn23)cc1 6.46%
Cc1ccc(NS(=O)(=O)c2ccc3c(c2)oc(=O)n3C)cc1C 15.8%
CCNc1cccc(S(=O)(=O)N2CCN(S(=O)(=O)c3ccc4c(c3)OCCO4)CC2)c1 -1.39%
CN(C)c1cccc(S(=O)(=O)N2CCN(S(=O)(=O)c3ccc4c(c3)OCCO4)CC2)c1 -2.84%
O=C1CCc2cc(S(=O)(=O)Nc3ccccc3F)ccc2N1 13.6%
O=C1CCc2cc(S(=O)(=O)Nc3cccc4ccccc34)ccc2N1 18.3%
COc1ccc(OC2=NS(=O)(=O)c3ccccc32)cc1 12.6%
Cc1ccc(NS(=O)(=O)c2ccc3c(c2)CCC(=O)N3)cc1C 15.6%
COc1ccccc1OC1=NS(=O)(=O)c2ccccc21 7.5%
